LMP1 NFkB inh – inhibitors of Epstein-Barr LMP1-induced NF-kappaB reporter; LMP1-induced NF-kappaB luciferase reporter cells, luminescence; inhibition, % at 12.5 µM; 0.69% of 350,000 active; AID 504558; in the data active means inhibition above about 41%;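 further: 0% = neutral control wells and 100% = reference inhibitor control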
LGR2 inh – blocks bursicon-induced cAMP signaling via Drosophila LGR2; inhibition, % at 9.99 µM; 0.35% of 380,000 active; HEK293 LGR2, CRE-luciferase, bursicon-stimulated, 4 h; AID 720647;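 active means drop in luminescence signal, shown as inhibition above about 50% in the replicate tests, limit read from the data, passing the limit was not always enough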;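 further: agonist challenge used bursicon conditioned medium at about half maximal strength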
EWS-Fli inh – EWS/Fli transcriptional activity inhibition; inhibition, % at 12.6 µM; A673 NR0B1-luciferase reporter, viability-normalised; 0.67% of 350,000 active;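 active means mean inhibition of at least 50% after viability correction, with every replicate also passing that limit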;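 further: firefly luciferase signal divided by Alamar Blue viability fluorescence both relative to DMSO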
TROY signal inh – TROY signaling inhibition. Q293 LMP1-TROYcd NF-kB luciferase reporter, 4 h. 0.98% of 360,000 active. inhibition, % at 10 µM;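 active means compounds whose plate-normalised and pattern-corrected inhibition of the luciferase reporter signal at the single screening dose is 50% or more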
TWEAK Fn14 block – TWEAK-Fn14 signaling inhibition | inhibition, % at 10 µM | 2% of 360,000 active | TWEAK-stimulated Fn14 reporter cells, luciferase luminescence, 8 h | AID 1159606; in the data active means inhibition above about 50%
An asterisk follows results filed as active; ? = inconclusive; . = no result shown. The list is not random: actives were taken first. Their share in the collection is about 2.5%.

SMILES | LMP1 NFkB inh | LGR2 inh | EWS-Fli inh | TROY signal inh | TWEAK Fn14 block
CC(/C=N\N1CCN(c2ccc(Cl)cc2)CC1)=C\c1ccccc1 | 4 | -1 | . | 62* | -6
Cc1ccc(-c2nnc(N3CCN(C(=O)COc4cccc(C)c4)CC3)c3ccccc23)cc1 | 16 | . | 7 | 35 | -12
Cc1cc(N)n2ncc(-c3ccc(F)cc3)c2n1 | -41 | . | . | -18 | 4
COc1cc(-c2cnc3c(NC=O)cc(-c4ccsc4)cn23)cc(OC)c1OC | . | -21 | 56* | 16 | 18
Cc1noc(C)c1NC(=O)NCC[C@H]1CC[C@H](NC(=O)Nc2cccc(Cl)c2)[C@@H](CO)O1 | . | 1 | -11 | . | .
C=CCc1c(C)nc2cc(-c3ccc(C)cc3)[nH]n2c1=O | 12 | ? | -4 | 37 | 63*
CC(C)(C)c1ccc(C(=O)Nc2nnc(SCC(=O)NCC3CCCO3)s2)cc1 (configuration not stated) | 49* | -46 | . | 6 | 71*
COc1ccc(C(=O)Nc2ccc(-c3ccc(C)o3)cc2)cc1S(=O)(=O)N1CCOCC1 | 15 | . | . | 51* | 82*
COc1ccc(-c2ccc([C@H]3[C@@H](CO)N4CCCCN(C(=O)c5ccc(F)cc5)C[C@@H]34)cc2)cc1 | . | -3 | . | . | .
Cc1cc(NC(=O)CCCSc2nc(-c3ccco3)cc(C(F)(F)F)n2)n(-c2ccccc2)n1 | -9 | . | . | . | 62*
O=C(CCc1nc(-c2ccccc2)no1)NCC1CCCO1 (configuration not stated) | 74* | -28 | . | 27 | 19
C=CCSc1nsc(NC(=O)Nc2ccc(F)cc2)n1 | 32 | 17 | -36 | 31 | 52*
C[C@@H]1CN([C@@H](C)CO)C(=O)c2cc(NC(=O)Nc3ccc4c(c3)OCO4)ccc2O[C@H]1CN(C)C(=O)Nc1ccccc1 | . | -4 | -26 | . | .
COc1cc(/C=N/NC(=O)c2cccc(S(=O)(=O)N3CCOCC3)c2)cc(OC)c1O | 65* | -16 | -7 | 1 | -6
COc1ccc(S(=O)(=O)Nc2ccc3c(c2)CC(=O)N([C@@H](C)CO)C[C@@H](C)[C@@H](CN(C)C(=O)Nc2ccccc2)O3)cc1 | . | 9 | 4 | . | .
CC(=O)NC(c1ccccc1)c1cc(Cl)c2cccnc2c1O (configuration not stated) | 35 | 8 | 21 | 10 | 12
CCC(=O)NNC(=O)CSc1nnc(-c2ccccc2)c(-c2ccccc2)n1 | 85* | -2 | 10 | 11 | -13
COc1ccccc1NC(=O)CCCC(=O)OCC(F)(F)C(F)F | -6 | -8 | . | 2 | 63*
Cc1onc(-c2ccccc2)c1C(=O)Nc1nc2c(s1)CCCC2 | 4 | . | . | 32 | 5
CCNC(=O)C[C@@H]1CC[C@H]2[C@H](COc3ccc(NC(=O)Nc4ccccc4OC)cc3C(=O)N2C)O1 | . | 3 | -12 | . | .
COc1cccc(NC(=O)N2C[C@H](O)COC[C@@H]3O[C@H](CC(=O)NC4CCCC4)CC[C@H]32)c1 | . | -15 | -9 | . | .
C[C@H](CO)N1C[C@H](C)[C@@H](CN(C)C)Oc2c(NC(=O)Nc3ccc(C(F)(F)F)cc3)cccc2C1=O | . | -18 | -34 | . | .
O=C(/C=C/c1cccc(C(F)(F)F)c1)Nc1cccc(C(F)(F)F)c1 | 5 | 11 | . | 51* | 61*
Cc1ccc(S(=O)(=O)N(C)C[C@@H]2OCCCC[C@H](C)Oc3ccc(NC(=O)c4ccccc4)cc3C(=O)N([C@H](C)CO)C[C@H]2C)cc1 | . | 18 | 1 | . | .
CCOc1cc(CNc2ccc(N3CCCC3)cc2)cc(Cl)c1OC | -8 | . | -13 | 32 | 59*
SMILES | LMP1 NFkB inh | LGR2 inh | EWS-Fli inh | TROY signal inh | TWEAK Fn14 block
O=C(Nc1ccc2c(c1)OCO2)N[C@H]1CC[C@H](CCNC(=O)C2CC2)O[C@H]1CO | . | 3 | -56 | . | .
CCCN(C)C[C@H]1OCCCC[C@@H](C)Oc2ccc(NC(=O)Nc3ccccc3)cc2C(=O)N([C@@H](C)CO)C[C@H]1C | . | 3 | 0 | . | .
C[C@H]1CN([C@@H](C)CO)C(=O)c2cccc(NC(=O)C3CCOCC3)c2O[C@H]1CN(C)S(=O)(=O)c1ccc(Cl)cc1 | . | 10 | -7 | . | .
CCC(C)(C)C1CCc2[nH]nc(C(=O)N/N=C(\C)c3ccco3)c2C1 (configuration not stated) | -8 | -67 | -51 | 68* | 44
O=C(Nc1cccc(C(F)(F)F)c1)Nc1nnc([C@@H]2C[C@H](O)[C@@H](CO)O2)s1 | . | . | -27 | 7 | 55*
CC(=NNC(=S)Nc1cccc(Cl)c1)c1ccccn1 | 52* | -107 | 13 | 17 | -12
COc1ccc(-c2cc(CCCC(=O)NCCc3cc(OC)ccc3OC)no2)cc1 | 9 | 6 | . | 18 | 24
C[C@H](O)C#Cc1cnc2c(c1)C(=O)N([C@H](C)CO)C[C@H](C)[C@H](CN(C)CC1CC1)O2 | . | -11 | -17 | . | .
CCCN1CCC(=NNc2ccc(C(=O)O)cc2)CC1 | -3 | 2 | -4 | 41 | 52*
COc1ccc(/C=C/c2nc(N)nc(-c3ccccc3O)n2)cc1 | -10 | -30 | -34 | -74 | 6
O=c1cc(-c2c(F)c(F)c(F)c(F)c2F)oc2ccccc12 | -12 | 67* | 49 | 66* | 6
CO[C@@H]1CN(C)C(=O)c2cc(NC(C)=O)ccc2OC[C@@H](C)N(C(=O)C2CCC2)C[C@@H]1C | . | -4 | -20 | . | .
C[C@H](CO)N1C[C@H](C)[C@@H](CN(C)Cc2ccc(Oc3ccccc3)cc2)Oc2ccc(NC(=O)CCN3CCOCC3)cc2C1=O | . | . | 2 | . | .
COc1cccc(C(=O)CC(=O)C(=O)Nc2cc(OC)ccc2OC)c1 | -2 | -9 | 7 | -19 | 21
CC(=O)N(CN1C(=O)CCC1=O)c1ccc(Cl)c(Cl)c1 | 1 | -51 | -17 | 58* | 73*
C/C=C/c1cnc2c(c1)C(=O)N([C@@H](C)CO)C[C@H](C)[C@@H](CN(C)C(=O)NC1CCCCC1)O2 | . | 6 | -7 | . | .
O=C(OCc1cc(=O)oc2cc(O)ccc12)c1cc(S(=O)(=O)N2CCOCC2)ccc1F | -5 | -20 | 14 | 16 | -11
Cc1nc(Sc2nnnn2C)c2c3c(sc2n1)CCC3 | 48* | . | . | 23 | 78*
CCOC(=O)C(=Cc1c[nH]c2ccc(S(=O)(=O)N(C)C)cc12)C(=O)OCC | 5 | 30 | -1 | 8 | 66*
CC(C)(C)OC(=O)NCc1ccc(CNC(=O)c2[nH]cnc2C(=O)NC2CCN(C(=O)OC(C)(C)C)CC2)cc1 | 5 | . | . | 48 | 57*
Cc1ccc2c(c1)[C@H]1[C@H](CO2)[C@H](c2ccccc2)[C@]2(C)C(=O)Nc3ccc(F)cc3C(=O)N12 | 10 | . | 56* | 19 | 11
O=C1Nc2ccccc2Oc2cc([N+](=O)[O-])ccc21 | 11 | . | 35 | -11 | 26
O=C(Nc1ccc(CN2CCOCC2)cc1)c1ccc(-c2cccc(Cl)c2)o1 | 13 | . | . | 45 | 57*
CCCCN(CC)C(=O)c1cc2cc3ccc(OC)cc3nc2o1 | -18 | . | . | -22 | -36
C[C@@H]1CN([C@@H](C)CO)C(=O)c2cc(C3=CCCCC3)cnc2O[C@@H]1CN(C)S(C)(=O)=O | . | 7 | 13 | . | .
Cn1c(N)c(C(C[N+](=O)[O-])c2ccccc2Cl)c(=O)n(C)c1=O (configuration not stated) | 8 | . | 5 | 12 | 99*

Assay outcomes: PubChem, several laboratories
